High-throughput results from PubChem.
NSD2 inh: blocks human NSD2 histone methyltransferase activity | O96028 | NSD2-SET H3K36me1 DELFIA fluorescence, biochemical | inhibition, % at 12.5 µM | 44,000 tested, 0.07% active; in the data active = inhibition above about 54%, passing the limit was not always enough;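 also: inhibitors reduce the monomethyl H3K36 fluorescence signal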
Active calls of the source: *. Many of the other results were omitted from the sample, so hits are more common in it than they were.

SMILES	NSD2 inh
O=C(O)c1c(O)cc(OC2OC(CO)C(O)C(O)C2O)cc1/C=C/c1ccccc1 (configuration not stated)	75.7*
COc1c(OC2OC(CO)C(O)C(O)C2O)cc(O)c2c1OC(c1ccccc1)CC2=O (configuration not stated)	36.0
O=C(/C=C/c1ccccc1)O[C@@H]1O[C@H](CO)[C@@H](O)[C@H](O)[C@H]1O	0.0
O=C(/C=C/c1ccc(O)cc1)O[C@@H]1CC(O)(C(=O)O)C[C@@H](OC(=O)/C=C/c2ccc(O)cc2)C1O (some centres not stated)	63.0*
C[C@@H]1O[C@@H](Oc2cc(O)c3c(=O)c(O[C@@H]4O[C@@H](C)[C@H](O)[C@@H](O[C@@H]5OC[C@@H](O)[C@H](O)[C@H]5O)[C@H]4O[C@@H]4O[C@H](CO)[C@@H](O)[C@H](O)[C@H]4O)c(-c4ccc(O)c(O)c4)oc3c2)[C@H](O)[C@H](O)[C@H]1O	5.7
O=C1CC(c2ccc(O)cc2)Oc2cc(O[C@@H]3O[C@H](CO)[C@@H](O)[C@H](O)[C@H]3O)cc(O)c21 (some centres not stated)	-1.8
CC(C)NC(=O)Nc1ccc2c(c1)C(=O)N([C@H](C)CO)C[C@H](C)[C@@H](CN(C)Cc1ccccc1)O2	0.4
CC(CC[C@]1(C)C2CCC=C(CO)[C@]2(C)CC[C@H]1C)CC(=O)O (some centres not stated)	-0.6
O=c1c(OC2OCC(O)C(O)C2O)c(-c2ccc(O)c(O)c2)oc2cc(O)cc(O)c12 (configuration not stated)	59.6*
COc1cc(C2c3c(cc(OC)c(O)c3OC)CC(CO)C2COC2OC(CO)C(O)C(O)C2O)cc(OC)c1O (configuration not stated)	75.8*
COc1ccc(CN(C)C[C@@H]2Oc3ccc(N(C)C)cc3CC(=O)N([C@@H](C)CO)C[C@@H]2C)cc1	5.6
Cc1ccc(S(=O)(=O)c2nc(-c3ccccc3)oc2NCCN2CCOCC2)cc1	4.4
O=c1c(O[C@@H]2OC[C@H](O)[C@H](O)[C@H]2O)c(-c2ccc(O)c(O)c2)oc2cc(O)cc(O)c12	30.3
O=C(NO)c1cccc(C(=O)N/N=C/c2ccc(O)c3ccccc23)c1	-1.4
COc1cc(C[C@@H]2CO[C@@H](c3ccc(O)c(OC)c3)[C@@H]2CO)ccc1O	68.0*
CC(C)C#Cc1ccc2c(c1)O[C@H](CN(C)C(=O)c1cccnc1)[C@@H](C)CN([C@@H](C)CO)S2(=O)=O	-8.8
Cc1nc(S(=O)(=O)NC2CCN(Cc3ccc(OCCO)cc3)CC2)cn1C	-1.9
Cc1ccc(NC2=CC(=O)c3sc(C)nc3C2=O)cc1	73.7*
O=C(NO)c1ccc(C(=O)N/N=C/c2cccnc2)cc1	3.6
O=C(CCCCCCC(=O)N/N=C/c1cc(F)ccc1O)NO	5.1
COc1cc(/C=C/C(=O)O[C@@H]2C[C@@](O)(C(=O)O)C[C@@H](O)[C@@H]2O)ccc1O	12.4
COc1ccc(COCC23N=C4SCCCN4[C@H](c4ccccc4O2)[C@H]3CO)cc1	-2.8
COc1cc(C[C@H]2CO[C@H](c3ccc(O[C@@H]4O[C@H](CO)[C@@H](O)[C@H](O)[C@H]4O)c(OC)c3)[C@H]2CO)ccc1O	54.4
O=C(CCCCCCC(=O)Nc1ccccc1O)N/N=C/c1cccs1	3.4
COc1ccccc1S(=O)(=O)N[C@H]1CC[C@H](CC(=O)N2CCCCC2)O[C@@H]1CO	-26.1
SMILES	NSD2 inh
O=C(CCCCC(=O)N/N=C/c1ccccn1)NO	-4.0
Cc1ccc(S(=O)(=O)N(C)C[C@@H]2Oc3ccc(NC(=O)Nc4c(C)noc4C)cc3C(=O)N([C@@H](C)CO)C[C@H]2C)cc1	-1.6
C[C@H]1CN([C@@H](C)CO)C(=O)c2cccc(NC(=O)Nc3ccccc3)c2O[C@@H]1CN(C)C(=O)NC1CCCCC1	-2.9
O=C1OCc2cc3cccc(O[C@@H]4O[C@H](CO[C@@H]5OC[C@@H](O)[C@H](O)[C@H]5O)[C@@H](O)[C@H](O)[C@H]4O)c3c(O)c21	9.7
Cc1noc(C)c1NC(=O)N(C)C[C@H]1OCCCC[C@H](C)Oc2ccc(NS(=O)(=O)c3ccc(F)cc3)cc2C(=O)N([C@@H](C)CO)C[C@@H]1C	-0.6
CNC[C@@H]1Oc2cc(C#Cc3cccnc3)ccc2S(=O)(=O)N([C@@H](C)CO)C[C@H]1C	-0.4
C[C@H]1CN([C@@H](C)CO)C(=O)c2cc(N(C)C)ccc2O[C@@H]1CN(C)C	-0.6
COc1cc(C2c3c(cc(OC)c(O)c3OC)CC(CO)C2COC2OCC(O)C(O)C2O)cc(OC)c1O (configuration not stated)	38.8
CC(C)OC(=O)N(C)C[C@H]1OCc2ccccc2-c2c(n(C)c3ccccc23)C(=O)N([C@@H](C)CO)C[C@H]1C	0.9
CC(C)CC#Cc1cnc2c(c1)C(=O)N([C@@H](C)CO)C[C@H](C)[C@@H](CN(C)Cc1ccccc1F)O2	-5.0
